Assay results: PubChem BioAssay (NCATS)
Where “and” joins values, the source holds several entries; their conditions need not be identical. Identical values can stand only once. Inconclusive results are not listed. Calls of active or inactive are those of the source. Unless noted, the call rests on the fitted dose curve.

Assays:
[1] = biological target: Androgen receptor (Homo sapiens) (UniProt P10275); test: qHTS assay for small molecule agonists of androgen receptor signaling (AID 588515; active means well fitted curve in the direction sought with a large enough effect in the signal ratio, with a control signal flat; the % refers to the signal ratio; further: on the % scale 0 is the no-effect control and ±100 the full control effect); conditions: AR-UAS-bla HEK293, beta-lactamase ratio, agonist 16 h; stronger effect = higher value
Outline: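 EC50 and efficacy came from Hill fits of titrations (up to 92 uM) normalized to 30 nM R1881 as 100% and DMSO as 0%. Compound exposure was 16 h at 37 C on AR-UAS-bla HEK293 cells, with a 405/460/530 nm CCF4 fluorescence read.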

[2] = biological target: Bile acid receptor (Homo sapiens) (UniProt Q96RI1); test: qHTS assay for small molecule antagonists of farnesoid X receptor signaling (AID 588526); further: potency means the concentration at half of the fitted maximal effect
Outline: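 Concentration-response titrations were fitted to the Hill equation for half-maximal inhibition and maximal response, with data normalised to 50 uM chenodeoxycholic acid and DMSO control wells. Cells: FXR-UAS-bla HEK293T, dialyzed FBS.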

[3] = biological target: Bile acid receptor (Homo sapiens) (UniProt Q96RI1); test: qHTS assay for small molecule agonists of farnesoid X receptor signaling (AID 588527); conditions: HEK293T FXR-UAS-bla, beta-lactamase ratio, 16 h; activation: stronger effect = higher value;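 further: series mostly up to about 77 µM; 0% = vehicle basal and 100% = reference agonist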
Outline: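 Agonist-mode beta-lactamase reporter in GeneBLAzer FXR-UAS-bla HEK293T cells, titration up to 92 uM, 16 h exposure at 37 C, CCF4 fluorescence. Response scaled to DMSO (0%) and 100 uM chenodeoxycholic acid (100%), then Hill-fitted for EC50 and efficacy.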

[4] = qHTS assay for small molecule antagonists of peroxisome proliferator-activated receptor delta signaling (AID 588535; active means well fitted inhibition curve with a large enough effect in the signal ratio, with a control signal flat, not every such curve was filed as active; the % refers to the signal ratio;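 on max response: cells co-treated with a PPAR-delta agonist as stimulator during compound exposure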); conditions: HEK293T PPARd-UAS-bla, beta-lactamase FRET ratio, 18 h; 460 nm channel
Outline: (§1)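 Reporter: UAS-bla under PPAR-delta response element, HEK293T host. Medium: 2% charcoal/dextran FBS. Dosing: titration, 18 hrs, 37 C. Detection: CCF4, 2 hrs RT, 405 ex/460 and 530 em.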

[5] = biological target: Peroxisome proliferator-activated receptor delta (Homo sapiens) (UniProt Q03181); test: as above
Outline: as §1

[6] = biological target: Peroxisome proliferator-activated receptor gamma (Homo sapiens) (UniProt P37231); test: qHTS assay for small molecule antagonists of peroxisome proliferator-activated receptor gamma signaling (AID 588537; active means well fitted inhibition curve with a large enough effect in the signal ratio, with a control signal flat, not every such curve was filed as active; the % refers to the signal ratio;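 further: reporter cells co-stimulated with 50 nM rosiglitazone agonist during compound treatment; % of control where 0% means no effect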)
Outline: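 We seeded GeneBLAzer HEK293 reporter cells at 3000 per well, allowed 6-6.5 h attachment at 37 C, then co-treated with test compound titrations and 50 nM rosiglitazone overnight (16 h). Inhibition was quantified from 460/530 nm emission ratios.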

[7] = biological target: Vitamin D3 receptor (Homo sapiens) (UniProt P11473); test: qHTS assay for small molecule antagonists of vitamin D receptor signaling (AID 588541);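 further: receptor activated by calcitriol during compound treatment; series mostly up to about 77 µM; on the % scale 0 is the no-effect control and ±100 the full control effect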
Outline: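 VDR-UAS-bla HEK293T cells (2000/well, 2% charcoal-stripped FBS) were treated with titrated compounds plus 1-alpha,25-dihydroxyvitamin D3 (50 nM or 3 nM final) for 16 h at 37 C. CCF4 beta-lactamase fluorescence was read; Hill fits gave IC50.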

[8] = qHTS assay for small molecule activators of the nuclear factor-kappa B (NF-kB) signaling pathway (AID 651749; active means well fitted activation curve with a large enough effect in the signal ratio; the % refers to the signal ratio; further: series mostly up to about 77 µM; % of control where 0% means no effect); conditions: NF-kB-bla ME-180 cells, beta-lactamase FRET ratio, 16 h; activation: stronger effect = higher value
Outline: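 Screening used 2,000 ME-180 reporter cells per well exposed to pinned compound (23 nL) or DMSO; after 16 hr at 37C, beta-lactamase expression under NF-kB control was assessed through FRET.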

[9] = qHTS assay for small molecule activators of the human pregnane X receptor (PXR) signaling pathway (AID 720659; call rule not given here; further: 0% is about no effect)
[10] = qHTS assay for small molecule agonists of the antioxidant response element (ARE) signaling pathway (AID 651741; active means well fitted activation curve with a large enough effect in the signal ratio; the % refers to the signal ratio; further: potency means the concentration at half of the fitted maximal effect; on activation: % of control where 0% means no effect)
Outline: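 Compounds in DMSO are pinned onto HepG2 ARE-bla cells (2,000/well) that were preincubated 5 h; plates stay 16 h at 37 C, then beta-lactamase activity is detected with LiveBLAzer B/G substrate by fluorescence.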

[11] = biological target: Androgen receptor (Homo sapiens) (UniProt P10275); test: qHTS assay for small molecule antagonists of androgen receptor signaling (AID 588516; active means well fitted curve in the direction sought with a large enough effect in the signal ratio, with a control signal flat, not every such curve was filed as active; the % refers to the signal ratio; further: on the % scale 0 is the no-effect control and ±100 the full control effect)
Outline: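 Cells were plated and incubated 5 h, compounds added in titration, then R1881 (10 nM final) as agonist. After 16 h at 37 C, CCF4 substrate was loaded for 2 h at room temperature and fluorescence measured.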

[12] = biological target: Luciferin 4-monooxygenase (Photinus pyralis) (UniProt P08659); test: Biochemical firefly luciferase enzyme assay for NPC (AID 624030; active means well fitted inhibition curve with a large enough effect;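 further: purified P. pyralis luciferase at 10 nM with luciferin and ATP substrate; series mostly up to about 59 µM; 0% = DMSO and -100% = full luciferase inhibition by PTC124 control; nearly all actives have a fitted effect of over 70% in size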)
Outline: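 Counter-screen for direct inhibition of the luciferase enzyme by approved-drug library compounds, run at 10 nM enzyme in 50 mM Tris acetate (final). Luminescence was read within 5 min of enzyme-buffer addition and normalized to PTC124 versus DMSO (0%).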

Bile acid receptor (Homo sapiens), sequence (Q96RI1 whole entry, looked up): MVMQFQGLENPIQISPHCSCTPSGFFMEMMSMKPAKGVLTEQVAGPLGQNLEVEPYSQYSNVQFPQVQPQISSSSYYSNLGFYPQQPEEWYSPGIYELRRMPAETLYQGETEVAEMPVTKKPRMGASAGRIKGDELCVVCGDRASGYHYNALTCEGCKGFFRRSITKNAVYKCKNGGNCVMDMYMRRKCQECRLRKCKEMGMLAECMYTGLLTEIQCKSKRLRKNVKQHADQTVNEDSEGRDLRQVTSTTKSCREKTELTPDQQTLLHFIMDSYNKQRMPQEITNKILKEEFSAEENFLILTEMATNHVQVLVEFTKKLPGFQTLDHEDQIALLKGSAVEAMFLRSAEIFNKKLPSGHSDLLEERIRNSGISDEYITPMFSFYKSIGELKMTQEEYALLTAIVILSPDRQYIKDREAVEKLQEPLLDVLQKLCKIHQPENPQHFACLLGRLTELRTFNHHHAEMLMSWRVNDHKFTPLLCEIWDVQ
Androgen receptor (Homo sapiens), sequence (P10275 whole entry, looked up): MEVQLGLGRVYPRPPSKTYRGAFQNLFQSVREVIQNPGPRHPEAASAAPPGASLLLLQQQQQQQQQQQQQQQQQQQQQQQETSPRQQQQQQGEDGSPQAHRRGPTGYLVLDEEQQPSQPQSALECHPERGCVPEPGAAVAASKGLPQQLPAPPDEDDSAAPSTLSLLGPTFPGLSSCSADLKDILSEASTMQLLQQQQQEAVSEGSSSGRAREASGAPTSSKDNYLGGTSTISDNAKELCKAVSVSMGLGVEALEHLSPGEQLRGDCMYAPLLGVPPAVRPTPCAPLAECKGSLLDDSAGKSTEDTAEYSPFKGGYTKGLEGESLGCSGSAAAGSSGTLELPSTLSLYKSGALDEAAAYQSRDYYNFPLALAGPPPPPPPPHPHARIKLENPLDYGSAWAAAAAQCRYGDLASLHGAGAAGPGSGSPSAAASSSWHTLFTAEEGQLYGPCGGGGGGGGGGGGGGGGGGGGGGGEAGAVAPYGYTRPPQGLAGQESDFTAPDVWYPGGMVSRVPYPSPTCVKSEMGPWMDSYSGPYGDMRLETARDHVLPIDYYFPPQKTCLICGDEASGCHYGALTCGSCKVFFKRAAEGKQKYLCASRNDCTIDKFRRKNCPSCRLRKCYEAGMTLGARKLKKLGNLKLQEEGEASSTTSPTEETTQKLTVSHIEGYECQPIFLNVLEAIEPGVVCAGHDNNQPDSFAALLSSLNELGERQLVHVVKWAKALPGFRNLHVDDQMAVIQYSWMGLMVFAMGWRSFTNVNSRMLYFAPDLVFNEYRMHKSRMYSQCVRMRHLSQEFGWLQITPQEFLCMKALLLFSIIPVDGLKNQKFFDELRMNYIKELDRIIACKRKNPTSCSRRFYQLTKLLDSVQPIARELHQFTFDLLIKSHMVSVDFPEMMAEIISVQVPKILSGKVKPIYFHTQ
Peroxisome proliferator-activated receptor delta (Homo sapiens), sequence (Q03181 whole entry, looked up): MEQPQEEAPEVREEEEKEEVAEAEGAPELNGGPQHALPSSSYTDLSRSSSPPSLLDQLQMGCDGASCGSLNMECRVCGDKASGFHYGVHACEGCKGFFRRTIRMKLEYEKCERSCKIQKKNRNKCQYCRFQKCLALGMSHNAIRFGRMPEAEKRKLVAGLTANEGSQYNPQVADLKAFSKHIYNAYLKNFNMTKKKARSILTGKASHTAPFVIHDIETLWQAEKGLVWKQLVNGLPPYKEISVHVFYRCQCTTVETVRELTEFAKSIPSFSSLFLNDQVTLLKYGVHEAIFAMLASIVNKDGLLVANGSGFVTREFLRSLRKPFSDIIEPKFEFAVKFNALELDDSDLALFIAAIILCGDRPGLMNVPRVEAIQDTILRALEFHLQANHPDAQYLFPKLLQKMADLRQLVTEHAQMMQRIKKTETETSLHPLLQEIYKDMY
Peroxisome proliferator-activated receptor gamma (Homo sapiens), sequence (P37231 whole entry, looked up): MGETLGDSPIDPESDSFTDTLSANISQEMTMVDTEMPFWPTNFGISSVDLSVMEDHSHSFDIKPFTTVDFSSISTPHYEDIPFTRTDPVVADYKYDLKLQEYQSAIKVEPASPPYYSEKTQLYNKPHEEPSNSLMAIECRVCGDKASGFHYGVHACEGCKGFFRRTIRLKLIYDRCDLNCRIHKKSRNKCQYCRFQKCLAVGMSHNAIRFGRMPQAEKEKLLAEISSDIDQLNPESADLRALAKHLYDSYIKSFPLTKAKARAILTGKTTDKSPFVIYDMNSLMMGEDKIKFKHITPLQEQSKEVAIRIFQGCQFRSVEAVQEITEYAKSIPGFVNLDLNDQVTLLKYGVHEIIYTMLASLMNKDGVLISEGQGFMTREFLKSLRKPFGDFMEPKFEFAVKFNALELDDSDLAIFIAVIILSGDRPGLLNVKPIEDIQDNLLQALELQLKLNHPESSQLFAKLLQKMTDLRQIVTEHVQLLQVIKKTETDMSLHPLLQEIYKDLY
Vitamin D3 receptor (Homo sapiens), sequence (P11473 whole entry, looked up): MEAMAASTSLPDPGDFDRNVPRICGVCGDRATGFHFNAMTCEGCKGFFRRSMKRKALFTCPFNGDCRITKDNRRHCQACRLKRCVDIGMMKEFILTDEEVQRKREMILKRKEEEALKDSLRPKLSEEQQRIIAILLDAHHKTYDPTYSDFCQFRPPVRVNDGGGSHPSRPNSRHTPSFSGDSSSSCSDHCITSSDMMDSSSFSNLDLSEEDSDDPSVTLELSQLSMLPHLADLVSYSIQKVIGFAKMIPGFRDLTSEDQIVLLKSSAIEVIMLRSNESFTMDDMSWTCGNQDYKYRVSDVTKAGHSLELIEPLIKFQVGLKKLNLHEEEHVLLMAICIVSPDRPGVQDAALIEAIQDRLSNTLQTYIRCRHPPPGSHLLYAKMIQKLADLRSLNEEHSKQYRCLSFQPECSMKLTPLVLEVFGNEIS
Luciferin 4-monooxygenase (Photinus pyralis), sequence (P08659 whole entry, looked up): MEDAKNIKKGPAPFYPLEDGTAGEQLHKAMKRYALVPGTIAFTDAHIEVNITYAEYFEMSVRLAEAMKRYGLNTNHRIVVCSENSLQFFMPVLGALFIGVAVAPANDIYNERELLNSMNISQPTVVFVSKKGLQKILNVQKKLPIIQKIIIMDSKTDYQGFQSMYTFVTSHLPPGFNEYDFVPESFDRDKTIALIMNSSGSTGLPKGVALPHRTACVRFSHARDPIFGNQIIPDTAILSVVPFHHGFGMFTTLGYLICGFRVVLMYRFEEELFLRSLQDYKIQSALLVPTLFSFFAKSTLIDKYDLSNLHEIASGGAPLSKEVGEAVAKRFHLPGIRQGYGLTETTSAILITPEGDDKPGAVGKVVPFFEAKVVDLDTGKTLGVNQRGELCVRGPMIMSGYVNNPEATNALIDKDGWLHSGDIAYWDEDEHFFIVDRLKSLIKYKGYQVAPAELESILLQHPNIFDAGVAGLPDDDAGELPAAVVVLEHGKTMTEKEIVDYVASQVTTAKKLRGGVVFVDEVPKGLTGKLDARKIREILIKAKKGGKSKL

CCOP(=O)(OCC)SCS(=O)(=O)C(C)(C)C
inactive: activation [1] 11.8% | Potency [2] | activation [3] -5.69% | Potency [5] | Potency [6] | Potency [7] | activation [8] -0.0868% | outcome [9]
-7.9%: max response [4]

CCOP(=O)(OCC)OC(Cl)C(Cl)(Cl)Cl (stereo unspecified)
inactive: activation [1] -3.01% | Potency [2] | activation [3] 4.93% | Potency [5] | activation [8] 1.4% | outcome [9]
51.3%: max response [4]

O=C(O)C(F)(F)C(F)(F)C(F)(F)C(F)(F)C(F)(F)C(F)(F)C(F)(F)C(F)(F)F
inactive: Potency [2] | activation [3] 3.01% and 1.7% | Potency [5] | Potency [6] | outcome [9]
-4.97% and -33.9%: max response [4]

O=C(O)C1(O)c2ccccc2-c2ccc(Cl)cc21 (stereo unspecified)
inactive: activation [1] -1.34% | activation [3] 8.73% | Potency [7] | activation [8] 3.02% | outcome [9]
active: Potency [10] 48.6 µM

O=[N+]([O-])c1ccc(Cl)c([N+](=O)[O-])c1
inactive: activation [1] -0.974% | activation [3] 16.6% | Potency [6]
active: Potency [2] 35.5 µM

CCSCCSP(=O)(OC)OC
active: Potency [10] 54.5 µM
-10.5%: max response [4]
inactive: activation [1] -9.34% | Potency [11] | Potency [5] | Potency [6] | activation [8] -0.99% | outcome [9]

Nc1cccc(Cl)c1Cl
30.5%: max response [4]
inactive: Potency [11] | Potency [2] | activation [3] 2.15% | Potency [5] | Potency [10] | outcome [9]

CCOP(=S)(OCC)SCCl
inactive: activation [1] 5.88% | Potency [11] | Potency [2] | Potency [7] | activation [8] -1.72% | outcome [9]

CCOP(N)(=O)Oc1ccc(SC)c(C)c1 (stereo unspecified)
41.4%: max response [4]
inactive: activation [1] -2.98% | Potency [11] | activation [3] 3.26% | Potency [5] | Potency [6] | Potency [7] | Potency [10] | activation [8] 0.0027%

Nc1c(Cl)c(F)nc(OCC(=O)O)c1Cl
inactive: activation [1] 0.917% | Potency [11] | Potency [6] | Potency [7] | activation [8] 0.422% | outcome [9]

COP(=O)(OC)SCn1c(=O)oc2cc(Cl)cnc21
inactive: activation [1] 7.35% | Potency [11] | activation [8] -1.51% | outcome [9]
active: Potency [10] 27.3 µM

COP(=S)(OC)Oc1ccc([N+](=O)[O-])c(C)c1
inactive: Potency [2] | activation [3] 2.17% | Potency [6] | Potency [7]

CCOP(=O)(OCC)SCSP(=S)(OCC)OCC
-37.2%: max response [4]
inactive: activation [1] -6.59% | Potency [11] | Potency [5] | Potency [6] | activation [8] 1.64%

CC(C)Oc1cc(-n2nc(C(C)(C)C)oc2=O)c(Cl)cc1Cl
22.7%: max response [4]
inactive: activation [1] -15% | activation [3] 1.08% | Potency [5] | Potency [7] | activation [8] 1.16%

CCOP(=O)(OCC)Oc1ccc2c(C)c(Cl)c(=O)oc2c1
36%: max response [4]
inactive: activation [1] -0.972% | Potency [11] | Potency [2] | Potency [5] | Potency [7]

CNC(=O)O/N=C/C(C)(C)S(C)(=O)=O
inactive: activation [1] 1.32% | activation [8] -1.23% | outcome [9]

CC(C)(C)C(O)C(Oc1ccc(-c2ccccc2)cc1)n1cncn1 (stereo unspecified)
inactive: activation [1] -4.84% | activation [3] 2.98% | Potency [5] | activation [8] -1.06%
active: Potency [10] 68.6 µM
-42.4%: max response [4]

[Ga]#[As]
inactive: activation [1] 2.63% | Potency [11] | Potency [2] | Potency [5] | Potency [6] | Potency [7] | activation [8] -0.5% | outcome [9]
33%: max response [4]

CC1(C)CC/C(=C\c2ccc(Cl)cc2)C1(O)Cn1cncn1 (stereo unspecified)
inactive: activation [1] -0.862% | Potency [11] | Potency [6] | Potency [7] | Potency [12]

CCCCOCCOC(C)=O
-10.5%: max response [4]
inactive: Potency [2] | activation [3] 1.59% | Potency [5] | Potency [6] | Potency [7] | outcome [9]

Clc1ccc([C@]2(Cn3cncn3)C[C@@H](Br)CO2)c(Cl)c1
inactive: Potency [2] | activation [3] -2.66% and -2.04% | Potency [7] | activation [8] -2.1% and -2.03%

CNC(=O)Oc1ccc(N(C)C)c(C)c1
-23.4%: max response [4]
active: Potency [10] 54.5 µM
inactive: Potency [2] | activation [3] 0.727% | Potency [5] | Potency [6] | Potency [7] | activation [8] -0.493% | outcome [9]

CCCCC(O)(Cn1cncn1)c1ccc(Cl)cc1Cl (stereo unspecified)
-34%: max response [4]
inactive: activation [1] -10.4% | Potency [2] | Potency [5] | activation [8] 0.388%

CCOc1nc(F)cc2nc(S(=O)(=O)Nc3c(Cl)cccc3Cl)nn12
23.2%: max response [4]
inactive: Potency [2] | activation [3] -0.748% | Potency [5] | Potency [6] | Potency [7] | outcome [9]

CCOP(=O)(NC(C)C)Oc1ccc(S(C)(=O)=O)c(C)c1 (stereo unspecified)
inactive: activation [1] 6.06% | Potency [11] | activation [3] -2.2% | Potency [6] | Potency [10] | activation [8] -0.438%
